# Test results taken from PMC5540273 (PLoS ONE, 2017).
# Columns and labels:
# Details in all cases: concentration: 1 μM, replicates: in singlicate; n = 1
# SRMS = test system: SRMS
# SRPK1 = test system: SRPK1
# SRPK2 = test system: SRPK2
# SRPK3 = test system: SRPK3
# STK16 = test system: STK16
# STK33 = test system: STK33
# STK35 = test system: STK35
# STK36 = test system: STK36
# STK39 = test system: STK39
# SYK = test system: SYK
# SgK110 = test system: SgK110
# TAK1 = test system: T1, TAK1
# T1 construct: gene MAP3K7
# TAOK1 = test system: TAOK1
# TAOK2 = test system: TAOK2
# TAOK3 = test system: TAOK3
# TBK1 = test system: TBK1
# TEC = test system: TEC
# TESK1 = test system: TESK1
# TGFBR1 = test system: TGFBR1
# TGFBR2 = test system: TGFBR2
# 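Further: KINOMEscan kinase panel screen.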
Structure (SMILES),%Inh (SRMS) [%],%Inh (SRPK1) [%],%Inh (SRPK2) [%],%Inh (SRPK3) [%],%Inh (STK16) [%],%Inh (STK33) [%],%Inh (STK35) [%],%Inh (STK36) [%],%Inh (STK39) [%],%Inh (SYK) [%],%Inh (SgK110) [%],%Inh (TAK1) [%],%Inh (TAOK1) [%],%Inh (TAOK2) [%],%Inh (TAOK3) [%],%Inh (TBK1) [%],%Inh (TEC) [%],%Inh (TESK1) [%],%Inh (TGFBR1) [%],%Inh (TGFBR2) [%]
CC(C)N1CCC(n2cnc(-c3ccc(F)cc3)c2-c2ccnc(N)n2)CC1 [SB-223132],0,0,45,6,0,0,0,26,0,19,0,0,0,0,0,50,6,23,25,0
COc1cc2ncnc(Nc3ccc(OCc4ccccc4Br)c(Cl)c3)c2cc1OC.Cl [GI261590],0,0,32,5,6,0,18,0,7,33,0,0,0,0,0,10,21,33,27,0
Cn1ccc2ncnc(Nc3ccc(Oc4cccc(Cl)c4)c(Cl)c3)c21,0,20,0,0,0,26,0,6,0,4,11,25,0,0,0,28,96.7,13,4,0
Nc1nc(-c2ccc3c(N)n[nH]c3c2)cc(N2CCCCC2)n1 [GSK2228768],0,45,0,0,5,0,0,0,0,8,0,0,0,0,0,23,2,0,0,0
Fc1cccc(COc2ccc(Nc3ncnc4cc[nH]c34)cc2Cl)c1,0,8,7,33,20,15,0,33,9,32,0,8,0,0,0,4,18,0,9,0
Nc1nc(-c2cccnc2)c(-c2ccnc3ccccc23)s1 [GW684083],0,3,4,18,17,14,0,0,0,34,48,1,0,0,0,2,0,0,5,14
Nc1nc(-c2ccccn2)c(-c2ccnc3ccccc23)s1 [GW548057],0,0,58,0,19,1,0,0,7,2,0,20,0,0,0,12,8,0,–,50
Cc1ccc(C)c(NC(=O)NCCNc2ccnc(Nc3ccc(F)cc3)n2)c1 [GSK1379878],0,0,0,0,100,0,0,0,0,17,0,0,0,0,0,7,0,32,0,0
Cl.c1ccc(Cn2ccc3cc(Nc4ncnc5ccccc45)ccc32)cc1 [GW275568],15,11,0,0,19,0,0,20,18,26,0,6,0,23,0,39,4,9,29,0
CC(=O)Nc1n[nH]c2ncc(-c3ccccc3)cc12 [SB-548492],25,25,0,20,26,0,10,12,0,2,3,20,27,24,8,29,1,6,0,0
CCc1nc(-c2cccc(C)c2)c(-c2ccnc(NC(=O)c3ccccc3)c2)s1,0,0,0,0,6,12,0,–,0,0,18,35,0,0,0,10,18,0,32,0
